# PubChem BioAssay AID651784 (National Center for Advancing Translational Sciences (NCATS), 2012)
# Records with an inconclusive call do not appear. The source made the active and inactive calls. The call rests on the fitted dose curve; in most records, active means well fitted inhibition curve with a large enough effect; inconclusive means small, poorly fitted or top-dose-only effect; inactive means no such curve, though single readings can be large or run the other way.
# Assay: Acumen qHTS Assay for Inhibitors of the mTORC1 Signaling Pathway in MEF (Tsc2-/-, p53-/-) Cells: Hit Validation;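 further: phospho-rpS6 Ser235/236 immunofluorescence normalized to propidium iodide cell count; nearly all actives have a fitted effect of over 65% in size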;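 on activity change, negative = inhibition: cells exposed to compound for 24 hours; plate controls were DMSO for no effect and 7.5 nM rapamycin control for full effect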
# Details: Acumen imaging; activity change, negative = inhibition: at 37.3 µM (top of the series)
# Potency means the concentration at half of the fitted maximal effect.
compound,measurement,value
CCOc1cccc(C2CC(=O)Nc3cc4c(cc32)OCCO4)c1 (configuration not stated),"activity change, negative = inhibition",-113%
Cc1ccc(NC(=O)c2nc(S(=O)(=O)Cc3ccc(F)cc3)ncc2Cl)cc1C,Potency,11.7 µM (active)
CCCC(=O)OC1=CN(Cc2ccccc2)S(=O)(=O)c2ccccc21,"activity change, negative = inhibition",-27.1%
CCCCCn1c(=N)n(CC(O)COc2cccc(C)c2)c2ccccc21 (configuration not stated),Potency,5.85 µM (active)
CCC(C)Sc1oc(-c2ccco2)nc1S(=O)(=O)c1ccc(C)cc1 (configuration not stated),"activity change, negative = inhibition",3.02%
COc1cc(OC)cc(C(=O)NCCc2csc(-c3cccc(C)c3)n2)c1,"activity change, negative = inhibition",-7.07%
COc1ccc(CNC(=O)Cn2c(SCC(=O)Nc3ccc(C)c(C)c3)nc3ccccc32)cc1,"activity change, negative = inhibition",-79.6%
CC1CCN(S(=O)(=O)c2ccc(C(=O)Nc3sc4c(c3C(N)=O)CC(C)(C)NC4(C)C)cc2)CC1,"activity change, negative = inhibition",-107%
COc1cc(C)ccc1OCCn1c(-c2ccc(Cl)cc2)nc2ccccc2c1=O,"activity change, negative = inhibition",-1.14%
CCOc1ccccc1NS(=O)(=O)c1ccc(-c2cnc(C3CC3)o2)cc1,Potency,0.464 µM (active)
CCOC(=O)c1c(NC(=O)c2ccc(S(=O)(=O)N(CCOC)CCOC)cc2)sc2c1CC(C)(C)NC2(C)C,Potency,8.26 µM (active)
Cc1ccc(C(=O)CC2(O)C(=O)N(Cc3ccccc3)c3ccc(Br)cc32)cc1 (configuration not stated),Potency,11.7 µM (active)
COc1cccc(-n2c(-c3ccco3)nc3c(cnn3-c3ccc(C)cc3)c2=O)c1,"activity change, negative = inhibition",15.6%
Cc1cccc(OCC(O)Cn2c(=N)n(CCN3CCCCC3)c3ccccc32)c1 (configuration not stated),Potency,5.85 µM (active)
CCOc1ccc(N(Cc2ccccc2)C(=O)c2nc(S(C)(=O)=O)ncc2Cl)cc1,Potency,2.93 µM (active)
CC(C)Oc1ccc(CNC(=O)c2ccc3nc(SCc4ccc(F)cc4)n(C)c3c2)cc1,"activity change, negative = inhibition",-8.96%
O=C(Nc1ccc(Cl)cc1)c1cc(S(=O)(=O)N2CCCc3ccccc32)ccc1F,"activity change, negative = inhibition",-18.3%
CCC(Sc1nncn2c1cc1oc(C)cc12)C(=O)Nc1ccc(F)cc1 (configuration not stated),"activity change, negative = inhibition",12.3%
O=C(c1ccco1)n1nc(-c2ccc(Cl)cc2)nc1NCc1ccccc1,"activity change, negative = inhibition",-47.3%
CCn1c2ccccc2c2cc(CN3CCN(Cc4ccc(Cl)cc4)CC3)ccc21,Potency,14.7 µM (active)
CCOc1cc(C2CC(=O)Nc3cc4c(cc32)OCCO4)ccc1O (configuration not stated),"activity change, negative = inhibition",3.9%
CCCCS(=O)(=O)c1oc(-c2ccc(F)cc2)nc1S(=O)(=O)c1ccccc1,"activity change, negative = inhibition",-151%
Cc1nc2scc(C)n2c(=O)c1S(=O)(=O)Nc1ccc(N2CCOCC2)c(Cl)c1,Potency,1.47 µM (active)
CCOc1ccc(CCNCc2c(C(=O)O)n(Cc3ccc(C)cc3)c3cc(OC)ccc23)cc1,"activity change, negative = inhibition",-26.5%
CCn1c(=O)sc2cc(NS(=O)(=O)c3ccc(F)c(C)c3)ccc21,"activity change, negative = inhibition",-28.9%
Cc1ccc2oc(-c3ccc(Cl)cc3)c(O)c(=O)c2c1,"activity change, negative = inhibition",-44.5%
C=CCc1c(C)nc2nc(SCC(=O)Nc3ccc(C)c(C)c3)nn2c1C,"activity change, negative = inhibition",-88.7%
CCN1CCOC(=O)C1CC(=O)Nc1cc(Cl)ccc1C (configuration not stated),"activity change, negative = inhibition",-93.4%
O=C(CN(CCc1ccccc1)S(=O)(=O)c1ccccc1)NCc1ccc(Cl)cc1,"activity change, negative = inhibition",-3.71%
Cc1cccc(NC(=O)c2c(N)sc3c2CCC(C)C3)c1 (configuration not stated),"activity change, negative = inhibition",15.3%
Cc1ccc([C@H]2Nc3ccc(S(=O)(=O)Nc4cccc(Cl)c4C)cc3[C@H]3C=CC[C@H]32)cc1,"activity change, negative = inhibition",8.84%
COc1cccc(-c2nnc3sc(CN4CCCCC4)cn23)c1,Potency,1.04 µM (active)
CCc1ccc(CN(Cc2ccco2)C(=O)c2cc(-c3ccc(C)c(F)c3)on2)cc1,"activity change, negative = inhibition",-10.4%
COc1ccccc1C(=O)Nc1ccc2nc(N3CCC(C)CC3)cc(C)c2c1,"activity change, negative = inhibition",-19.9%
CCOc1ccc(NC(=O)N(Cc2c[nH]c3ccccc23)C2CCCCCC2)cc1,"activity change, negative = inhibition",-15.9%
CC(=O)C1=C(c2ccccc2)N(C(C)=O)n2c(nnc2C2CCCCC2)S1,Potency,7.36 µM (active)
CS(=O)c1ccc(-c2nc(-c3ccc(F)cc3)c(-c3ccncc3)[nH]2)cc1 (configuration not stated),"activity change, negative = inhibition",-5.71%
